# Laboratory results published in the supplement of paper PMC12645437, “Orthogonal IMiD-Degron Pairs Induce Selective Protein Degradation in Cells” (ACS Chemical Biology, 2025).
# The full ranking holds about 8,300 sequences; the median of “log2 fold change of degron read counts, EGFP-low vs EGFP+ sorted cells (limma voom), compound-induced degradation” is about -1.1, and the highest 2% start at about 3.2. The entries come from a sample that favours the highest values as a whole.
# T1: CRBN, Q96SW2
# T1 chain: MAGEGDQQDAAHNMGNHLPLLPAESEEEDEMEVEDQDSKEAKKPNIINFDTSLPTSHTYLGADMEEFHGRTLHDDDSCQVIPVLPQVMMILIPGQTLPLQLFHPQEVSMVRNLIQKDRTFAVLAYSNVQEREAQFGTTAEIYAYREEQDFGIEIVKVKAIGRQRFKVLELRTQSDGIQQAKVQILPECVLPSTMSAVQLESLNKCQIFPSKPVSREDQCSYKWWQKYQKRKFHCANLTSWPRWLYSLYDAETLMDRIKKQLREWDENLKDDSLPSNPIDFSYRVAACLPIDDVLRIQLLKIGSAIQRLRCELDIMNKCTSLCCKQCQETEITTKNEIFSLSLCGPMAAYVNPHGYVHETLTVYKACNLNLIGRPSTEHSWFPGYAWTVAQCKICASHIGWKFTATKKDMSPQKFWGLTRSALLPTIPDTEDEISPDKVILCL
# Molecular target: T1, CRBN, Q96SW2
# Experiment: log2 fold change of degron read counts, EGFP-low vs EGFP+ sorted cells (limma voom), compound-induced degradation; higher = more compound-induced degradation of the degron-EGFP fusion; degrons are variants of IKZF1/3 zinc finger 2; compound dose not given here
# Conditions: Jurkat, 18 h
# [1] = compound: compound 19 (5-tert-butyl-thalidomide)
# [2] = compound: compound 22 (5-morpholino-thalidomide)
# [3] = compound: compound 33 (diphenyl IMiD analogue)
# 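Note: pooled lentiviral library of zinc finger degron-EGFP fusions in mCherry-positive Jurkat cells, FACS-sorted after compound exposure, with degron abundance counted by next-generation sequencing.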
Sequence,log2 fold change of degron read counts [1],log2 fold change of degron read counts [2],log2 fold change of degron read counts [3],log2 fold change of degron read counts (compound: thalidomide)
"FCCDVCGACFTQKGNLLRHIKL [46F_47C_49D_50V_52G_53A_54C_55F_67L_, Q9UKT9]",0.633,0.299,1.47,-0.594
"FWCNQCGAKFTQKGNLLRHIKL [46F_47W_49N_50Q_52G_53A_54K_55F_67L_, Q9UKT9]",0.0883,0.432,-1.2,-1.53
"FTCNQCGRLFTQKGNLLRHIKL [46F_47T_49N_50Q_52G_53R_54L_55F_67L_, Q9UKT9]",-2.58,-2.81,-3.15,-2.31
"FYCPICGRVFTQKGNLLRHIKL [46F_47Y_49P_50I_52G_53R_54V_55F_67L_, Q9UKT9]",-0.29,-0.155,0.579,-1.3
"FWCNQCGRTFTQKGNLLRHIKL [46F_47W_49N_50Q_52G_53R_54T_55F_67L_, Q9UKT9]",-1.55,-1.36,-1.37,-1.45
"FVCDQCGAPFTQKGNLLRHIKL [46F_47V_49D_50Q_52G_53A_54P_55F_67L_, Q9UKT9]",-1.33,0.669,-0.689,-0.0169
"FICPICGRVFTQKGNLLRHIKL [46F_47I_49P_50I_52G_53R_54V_55F_67L_, Q9UKT9]",-1.47,-0.445,0.321,0.637
"FGCPICGAWFTQKGNLLRHIKL [46F_47G_49P_50I_52G_53A_54W_55F_67L_, Q9UKT9]",1.54,-0.463,1.47,-0.0772
"FCCEICGRVFTQKGNLLRHIKL [46F_47C_49E_50I_52G_53R_54V_55F_67L_, Q9UKT9]",-1.06,-1.44,-0.0327,-0.334
"FICEICGASFTQKGNLLRHIKL [46F_47I_49E_50I_52G_53A_54S_55F_67L_, Q9UKT9]",0.541,2.73,2.39,2.95
"FFCEICGHSFTQKGNLLRHIKL [46F_47F_49E_50I_52G_53H_54S_55F_67L_, Q9UKT9]",-2.6,-2.19,-2.73,-2.65
"FFCEICGASFTQKGNLLRHIKL [46F_47F_49E_50I_52G_53A_54S_55F_67L_, Q9UKT9]",3.6,3.72,2.31,1.63
"FWCEICGASFTQKGNLLRHIKL [46F_47W_49E_50I_52G_53A_54S_55F_67L_, Q9UKT9]",3.83,3.81,2.56,1.42
"FVCEICGASFTQKGNLLRHIKL [46F_47V_49E_50I_52G_53A_54S_55F_67L_, Q9UKT9]",1.36,2.28,1.92,3
"FLCEICGASFTQKGNLLRHIKL [46F_47L_49E_50I_52G_53A_54S_55F_67L_, Q9UKT9]",1.8,-0.0236,1.14,1.42
"FRCEICGASFTQKGNLLRHIKL [46F_47R_49E_50I_52G_53A_54S_55F_67L_, Q9UKT9]",2.38,1.52,2.01,2.12
"FTCEICGASFTQKGNLLRHIKL [46F_47T_49E_50I_52G_53A_54S_55F_67L_, Q9UKT9]",2.27,3.03,2.5,3
"FACEICGASFTQKGNLLRHIKL [46F_47A_49E_50I_52G_53A_54S_55F_67L_, Q9UKT9]",3.67,2.8,0.948,1.06
"FNCEICGASFTQKGNLLRHIKL [46F_47N_49E_50I_52G_53A_54S_55F_67L_, Q9UKT9]",3.43,1.63,0.778,0.457
"FECEICGASFTQKGNLLRHIKL [46F_47E_49E_50I_52G_53A_54S_55F_67L_, Q9UKT9]",2.12,-0.516,1.74,2.43
"FECNQCGAGFTQKGNLLRHIKL [46F_47E_49N_50Q_52G_53A_54G_55F_67L_, Q9UKT9]",-2.2,-2.79,-2.43,-2.17
"LLCNQCGFQCTQKGNLLRHIKL [46L_47L_49N_50Q_52G_53F_54Q_55C_67L_, Q9UKT9]",-2.02,-1.96,-2.15,-1.68
"FQCNVCGAYFTQKGNLLRHIKL [46F_47Q_49N_50V_52G_53A_54Y_55F_67L_, Q9UKT9]",-2.25,-1.8,-0.854,1.41
"FICEICGHAFTQKGNLLRHIKL [46F_47I_49E_50I_52G_53H_54A_55F_67L_, Q9UKT9]",-3.32,-2.94,-2.31,-1.67
"FRCDQCGACFTQKGNLLRHIKL [46F_47R_49D_50Q_52G_53A_54C_55F_67L_, Q9UKT9]",-2.93,-3.5,-1.12,-2.52
"FHCEICGHSFTQKGNLLRHIKL [46F_47H_49E_50I_52G_53H_54S_55F_67L_, Q9UKT9]",-2.93,-3.88,-2.79,-3.22
"FTCNQCGHFFTQKGNLLRHIKL [46F_47T_49N_50Q_52G_53H_54F_55F_67L_, Q9UKT9]",-1.82,-2.32,-2.31,-2.01
"FICEICGRCFTQKGNLLRHIKL [46F_47I_49E_50I_52G_53R_54C_55F_67L_, Q9UKT9]",-2.73,-1.99,-0.856,-0.602
